Screens as filed in PubChem.
Rows were chosen to be rich in hits. Some 1.1% of all compounds tested hit in one or more screens of this group.
Mtb BioA inh: blocks M. tuberculosis BioA enzyme activity | purified M. tuberculosis BioA enzyme, plate reader | inhibition, % at 9.99 µM | 0.096% of 360,000 active | AID 602481; in the data active = inhibition above about 40%
PrP 5UTR inh: inhibition of PrP 5' UTR reporter expression; cell-based PrP 5' UTR mRNA reporter, plate reader; inhibition, % (no concentration beside the values); 0.35% of 340,000 active; AID 488862; in the data active = inhibition above about 52%
PfHsp40 rescue: restores yeast growth despite PfHsp40 toxicity; 0.68% of 340,000 active; S. cerevisiae expressing PfHsp40, growth rescue, ATP luminescence; growth rescue, % at 12.5 µM; in the data active = growth rescue above about 28%, passing the limit was not always enough;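 also: yeast W303a lacking pdr1 and pdr3 grown in galactose medium; growth measured after three days at 30 °C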
Yp Topo-I inh: inhibitors of Yersinia pestis topoisomerase I; activity, % at 10 µM; AID 504884; 0.064% of 360,000 active; Y. pestis Topo-I cleavage product accumulation, plate reader; in the data active = activity above about 50%, passing the limit was not always enough
FadD28 binding: M. tuberculosis FadD28 bisubstrate binding inhibition | FadD28 bisubstrate probe binding, fluorescence polarization | inhibition, % at 12.5 µM | 0.22% of 360,000 active; in the data active = inhibition above about 8.5%, passing the limit was not always enough
PrP 5UTR single: prion 5' UTR mRNA inhibition, cherry-pick retest. 48% of 1,100 active. AID 504592. shares compounds with PrP 5UTR inh. cell-based prion protein 5' UTR reporter, plate reader. inhibition, % at 2.5 µM; in the data active = inhibition above about 54%
Of the large screens only hits and unclear results are named; the others gave an inactive call (follow-up assays come after a bar, where shown); ! = a repeat was not active.

CNC[C@H]1OCCCC[C@@H](C)Oc2ccc(NS(=O)(=O)c3ccc(Cl)cc3)cc2C(=O)N([C@H](C)CO)C[C@@H]1C	none (no result: PrP 5UTR inh, PfHsp40 rescue, Yp Topo-I inh, FadD28 binding)
N/C(=N\OCc1ccc([N+](=O)[O-])cc1)c1ccccn1	PrP 5UTR inh 85.2 (no result: Mtb BioA inh, Yp Topo-I inh, FadD28 binding) | PrP 5UTR single 79.9
COC(=O)Cc1[nH]n(-c2nc3ccccc3s2)c(=O)c1C(C)=Nc1ccc(Cl)cc1	PrP 5UTR inh 91 (no result: Mtb BioA inh) | PrP 5UTR single 87
CC(=O)OC1CC(OC2C(O)CC(OC3C(O)CC(OC4CCC5(C)C(CCC6C5CC(O)C5(C)C(C7=CC(=O)OC7)CCC65O)C4)OC3C)OC2C)OC(C)C1OC1OC(CO)C(O)C(O)C1O (configuration not stated)	PrP 5UTR inh 90 | PrP 5UTR single 90
O=C(C[C@H]1CC[C@@H]2[C@H](COC[C@H](O)CN2Cc2cccc(-c3ccncc3)c2)O1)N1CCOCC1	none (no result: PrP 5UTR inh, PfHsp40 rescue, Yp Topo-I inh, FadD28 binding)
Cc1ccc(C)c(CC(=O)N2CCCCC2c2cc(C(=O)Nc3cccc(C#N)c3)no2)c1 (configuration not stated)	none (no result: PrP 5UTR inh, PfHsp40 rescue)
CCCN(C)C[C@H]1Oc2ncc(C#CCN(C)C)cc2C(=O)N([C@@H](C)CO)C[C@H]1C	none (no result: PrP 5UTR inh, PfHsp40 rescue, Yp Topo-I inh, FadD28 binding)
CCCNC(=O)N1C[C@H](C)[C@H](OC)CN(C)C(=O)c2ccc(NC(=O)C3CCC3)cc2OC[C@@H]1C	none (no result: PrP 5UTR inh, PfHsp40 rescue, Yp Topo-I inh, FadD28 binding)
Cc1ccc(/C=N/Nc2ccc(C(=O)O)cc2)s1	PrP 5UTR inh 63.3, PfHsp40 rescue 123.1, FadD28 binding inconclusive | PrP 5UTR single 53.5
C[C@@H]1CN([C@@H](C)CO)C(=O)c2cc(-c3cccc(F)c3)cnc2O[C@H]1CN(C)C	none (no result: PrP 5UTR inh, PfHsp40 rescue, Yp Topo-I inh, FadD28 binding)
COCCCn1c(=NC(=O)c2ccccc2)c(C#N)cc2c(=O)n3cccc(C)c3nc21	PrP 5UTR inh 66 | PrP 5UTR single inactive
COc1ccc(CN(C)C[C@H]2Oc3ccc(NC(=O)Nc4ccc5c(c4)OCO5)cc3CC(=O)N([C@H](C)CO)C[C@H]2C)cc1	none (no result: PrP 5UTR inh, PfHsp40 rescue, Yp Topo-I inh, FadD28 binding)
O=C(NCCCNCc1ccccc1)c1ccccn1	PrP 5UTR inh 62! | PrP 5UTR single inactive
COc1ccc(/C=N/Nc2nnc(C)n2N)cc1OC(C)=O	none (no result: FadD28 binding)
C[C@H]1CN([C@@H](C)CO)C(=O)Cc2cc(NC(=O)CCN3CCOCC3)ccc2O[C@@H]1CN(C)S(=O)(=O)c1cccs1	none (no result: PrP 5UTR inh, PfHsp40 rescue, Yp Topo-I inh, FadD28 binding)
Cc1ccc(NC(=S)Nc2cccc3cnccc23)cc1	none
Cc1cc(/C=N/Nc2ncnc(N)c2[N+](=O)[O-])c(C)n1-c1ccccc1	PrP 5UTR inh 77 | PrP 5UTR single 78
O=C(NC1CCCCC1)c1sc(=S)n2c1[nH]c(=O)c1ccccc12	none
CC(C(=O)O/N=C(\N)c1ccccn1)c1ccc([N+](=O)[O-])cc1 (configuration not stated)	none
O=C(NCCC1=CCCCC1)c1ccc(Cl)c(S(=O)(=O)N2CCOCC2)c1	none
Cc1ccc(C2(c3ccccc3)NC(=O)N(CC(=O)NCc3ccccc3)C2=O)cc1C (configuration not stated)	PrP 5UTR inh 79.6 | PrP 5UTR single inactive
CC1(C)Oc2cc3oc(-c4cc(O)cc(O)c4)cc3cc2CC1O (configuration not stated)	PrP 5UTR inh 71, FadD28 binding inconclusive | PrP 5UTR single inconclusive
O=C(N/N=C/c1ccc(-c2cccc([N+](=O)[O-])c2)o1)c1ccccc1O	none (no result: Mtb BioA inh)
COc1ccc(-n2ncc3c(N(C)C4CCCCC4)ncnc32)cc1	PrP 5UTR inh 78 | PrP 5UTR single 66
COc1ccc(CC2C(=O)NC(C)C(=O)N(C)C3C(=O)N(C)C(Cc4ccc(O)c(c4)Oc4ccc(cc4)C3O)C(=O)NC(C)C(=O)NC(C)C(=O)N2C)cc1 (configuration not stated)	PrP 5UTR inh 53 (no result: Mtb BioA inh) | PrP 5UTR single inactive
COc1ccc(C#Cc2ccc3c(c2)[C@@H]2[C@@H](CCN2C(=O)c2ccccn2)[C@@H](CO)N3)cc1	none (no result: PrP 5UTR inh, PfHsp40 rescue, Yp Topo-I inh, FadD28 binding)
O=C(N[C@H]1C=C[C@H](CC(=O)N2CCc3ccccc3C2)O[C@H]1CO)C1CCC1	none (no result: PrP 5UTR inh, PfHsp40 rescue, Yp Topo-I inh, FadD28 binding)
C[C@H](CO)N1C[C@H](C)[C@H](CN(C)C(=O)Nc2ccc(C(F)(F)F)cc2)OCCCC[C@H](C)Oc2ccc(NC(=O)c3ccncc3)cc2C1=O	none (no result: PrP 5UTR inh, PfHsp40 rescue, Yp Topo-I inh, FadD28 binding)
Cc1ccoc1C(=O)Nc1ccc(CC(=O)O)cc1	PrP 5UTR inh 64 | PrP 5UTR single 53
